VACV mCherry inh: vaccinia inhibition (mCherry reporter). 310,000 tested, 0.63% active. Vaccinia virus mCherry reporter infection, fluorescence. Potency, µM (top dose mostly 36.5 µM), inactives show top-dose activity change, negative = inhibition, usual class: inhibitors; calls by dose curve; tested in A549 cells; further: nearly all actives have a fitted effect of over 35% in size
Pf growth 48h: inhibits P. falciparum growth in the first generation, 48 h | Potency, µM (doses to about 28.7 µM), without a hit: at the highest dose activity change, negative = inhibition, hits mostly inhibitors | P. falciparum luciferase growth in erythrocytes, 48 h | 310,000 tested, 5.9% active
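In quantitative HTS format, infected erythrocytes bearing luciferase-reporter parasites were treated for a single generation at 37 C. Luminescence after adding detection reagent served as the growth measure.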
Pf growth 96h: inhibits malaria parasite growth, 96 h; P. falciparum luciferase reporter growth, 96 h; Potency, µM (top dose mostly 28.7 µM), inactives show at the highest dose activity change, negative = inhibition, actives largely listed as inhibitors; 320,000 tested, 6.9% active
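Compounds incubated with erythrocytes infected by luciferase-expressing P. falciparum (2% hematocrit, 0.05% parasitemia final) for 96 hours, 37 C in 5% CO2. Growth inhibition scored as decreased luciferase luminescence.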
AMA1 RON2 block: AMA1-RON2 (P. falciparum) interaction inhibition; 360,000 tested, 0.2% active; Potency, µM (titrated, usually from 58.2 µM), for inactives: at the highest dose activity change, negative = inhibition, actives largely listed as inhibitors; AlphaScreen AMA1-biotinylated RON2 peptide binding;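 further: 0% = vehicle wells and -100% = peptide control; nearly all actives have a fitted effect of over 45% in size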
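AMA1 (3D7) with his tag at 25 nM final met compounds first, then biotinylated RON2 peptide at 25 nM; detection used donor plus acceptor beads, 10 µg/mL apiece, read by AlphaScreen after 30 min at room temperature.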
Vaccinia Venus: inhibitors of vaccinia virus (Venus reporter); Vaccinia virus Venus reporter expression, fluorescence; AID 720580; Potency, µM (highest dose often 36.5 µM), inactives show at the top dose activity change, negative = inhibition, actives largely listed as inhibitors; 330,000 tested, 0.46% active; calls by dose curve; tested in A549 cells; further: nearly all actives have a fitted effect of over 30% in size
The depositor's hits bear a star; i = inactive; ? = inconclusive; . = not tested or not shown; [ ] = remark or other dose. This is a sample that favours compounds with a hit; in the whole collection about 8.7% have one here. Unless noted, the call rests on the fitted dose curve; in most records, active means well fitted curve in the direction sought with a large enough effect; inconclusive means small, poorly fitted or top-dose-only effect, or another doubt; inactive means no such curve, though single readings can be large; an effect the other way counts as inactive or inconclusive. Unless noted, on the % scale 0 is the no-effect control and ±100 the full control effect; potency means the concentration at half of the fitted maximal effect.

SMILES | VACV mCherry inh | Pf growth 48h | Pf growth 96h | AMA1 RON2 block | Vaccinia Venus
Cc1ccc(-n2nc3c(c2NC(=O)c2c(-c4ccccc4Cl)noc2C)CSC3)cc1 | -11.8% | 13.1µM* | 20.1% | -8.4% | -4.9%
CCOC(=O)c1ccccc1NC(=O)N(C)CCc1c(C)nn(CC)c1C | -8.9% | . | . | . | -7.3%
CCC(C)NC(=O)c1ccc2c(c1)nc1n2CCCCC1 (stereo not given) | -10.5% | . | . | . | -8.1%
Cc1cc(O)cc2c1C1CCC3(C)C(=O)CCC3C1C=C2 (stereo not given) | 1.78µM* | . | . | -0.3% | ?
Cc1ccc2c(c1)nnn2C1CCN(CC(=O)c2ccc(Cl)cc2)CC1 | 9.4% | ? | 0.7% | -5.4% | 7.2%
O=C(Nc1ccc(F)c(Cl)c1)N1CC=C(c2c[nH]c3ccccc23)CC1 | -8.4% | . | . | . | -4.0%
Cc1c(C(=O)N2CCOCC2)oc2c1-c1nn(CC(=O)NCc3ccccc3)cc1CC2 | -9.7% | . | . | . | -1.9%
Cn1c(=O)[nH]c(=O)c2c1nc(CN1CCN(c3ccc(F)cc3)CC1)n2CCCc1ccccc1 | -23.6% | -15.0% | -7.5% | -5.7% | -13.1%
O=C(Cn1c2[n+](c3ccc(C(F)(F)F)cc31)CCCCC2)Nc1ccccc1 | i | ? | ? | -11.4% | -0.7%
O=C(NC(c1ccc(F)cc1)c1ccc2ccccc2n1)C1CCN(Cc2ccc(Oc3ccccc3)cc2)CC1 (stereo not given) | -10.7% | . | . | -4.3% | ?
COc1ccccc1N1CCN(C(=O)c2ccc(-c3ccc(Cl)cc3)o2)CC1 | . | ? | 11.7µM* | -28.9% | .
COc1cc(/C=C2\SC(=S)N(CCC(=O)NCCc3ccccc3)C2=O)cc(OC)c1OC | -0.3% | -19.6% | -0.1% | -2.8% | -3.3%
O=C(Nc1nc2c(F)cc(F)cc2s1)c1ccc([N+](=O)[O-])o1 | 12.6µM* | -18.0% | ? | -5.2% | 10µM*
COc1ccc(Cn2c(=O)c3[nH]cnc3n(-c3ccc(C)cc3)c2=O)cc1 | . | ? | 2.33µM* | 6.2% | .
COc1ccc(C(=O)Nc2cc3c(cc2N2CCOCC2)n(C)c(=O)n3C)cc1OC | i | ? | ? | 13.6% | -5.6%
C=CC[N+](C)(C)c1ccc(CCC(=O)CCc2ccc([N+](C)(C)CC=C)cc2)cc1 | i | 0.147µM* | 0.147µM* | -7.1% | -15.5%
COc1ccc(Nc2nc3c(C)cccc3cc2C#N)cc1 | -10.3% | ? | 34.2% | 1.4% | -12.4%
Nc1cc(=O)n(Cc2ccccc2)c(=O)n1-c1ccc(Cl)cc1 | i[7.34 µM] | 10.4µM* | ? | 2.3% | -0.8%[7.34 µM]
COc1ccc(C(=O)NCc2nnc(SCC(=O)Nc3ccccc3)n2-c2ccc(F)cc2)cc1 | -3.1% | . | . | . | -19.3%
Cc1nn(C)cc1CN1CCCC(C(=O)c2ccc(-c3ccccc3)c(F)c2)C1 (stereo not given) | i | 14.7µM* | 0.0% | -12.1% | -16.6%
O=C(C1=C[C@H](c2ccc(C(F)(F)F)cc2)C[C@H](OCc2ccc(CO)cc2)O1)N1CCN(Cc2ccc3c(c2)OCO3)CC1 | -27.6% | ? | 3.7µM* | -25.4% | ?
CCOc1cccc(/C=N/Nc2ccc(S(=O)(=O)N(CC)CC)cn2)c1O | ? | 2.94µM* | 2.62µM* | 41.5% | ?
O=C(NC1CCCCCC1)c1ccc(CN2CCOCC2)cc1 | i | 54.1% | 10.4µM* | -0.8% | -3.8%
Cc1ccc(/C=C2/C(=O)c3ccc(C(=O)O)cc3C2=O)o1 | -3.9% | 28.1% | 8.28µM* | 4.1% | 9.0%
CN1CCN(c2cc(-c3ccccc3C(F)(F)F)ncn2)CC1 | 0.8% | . | . | . | 2.8%
SMILES | VACV mCherry inh | Pf growth 48h | Pf growth 96h | AMA1 RON2 block | Vaccinia Venus
Cc1ccc(Nc2c(-c3ccccc3O)nc3cnccn23)cc1 | -32.2% | 5.86µM* | 0.0% | -2.9% | -13.1%
OCCCNc1nc(-c2ccc(Cl)cc2)nnc1-c1ccccc1 | -28.7% | ? | 3.7µM* | 7.6% | ?
O=C(CSc1ccccc1)Nc1ccc(-c2nc3ccccc3[nH]2)cc1 | -17.5% | ? | -16.4% | -5.7% | ?
Cn1c(=O)c(C(=O)COC(=O)c2cc(-c3ccco3)nc3ccccc23)c(N)n(Cc2ccccc2)c1=O | . | 5.22µM* | 6.57µM* | . | .
NS(=O)(=O)c1ccc(CCNC(=O)Cn2c(-c3cccs3)cc3ccccc32)cc1 | -3.7% | . | . | . | -2.1%
Cc1c(C(=O)NCC2COc3ccccc3O2)oc2ccc(S(=O)(=O)N3CCOCC3)cc12 (stereo not given) | 6.2% | ? | 21.8% | -1.8% | 1.5%
O=C(C(=O)N1CCN(c2cccc(Cl)c2)CC1)N1CCCCC1 | -2.8% | 22.1% | 1.0% | 13.3% | -5.5%

Screening data: PubChem BioAssay, National Center for Advancing Translational Sciences (NCATS)
